Several values for one entry are separate records, joined by “and”; a condition that tells them apart may be missing. Equal entries are not always repeated. The whole screen tested about 5,500 compounds, of which about 2,000 (36%) were called active. Inconclusive results (about 18%) are left out. Cut-off read from the data, not from the text of the source: active = normalized growth mostly below about 0.91 (no sharp cut-off); inconclusive = no clear call, values can overlap the other calls; inactive = mostly above about 0.92. The list shows a part of the results.
Experiment: chemical genetic growth profiling, strain panel (AID 1159580);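 note: tested at 20 µM; growth read once vehicle control cultures reached saturation at 30 °C; 1 = growth at the plate median or of vehicle wells; lower values mean less growth of the strain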
Settings: S. cerevisiae deletion strains, growth OD

Measured: normalized growth

COC[C@]12CN(C=O)C3[C@@H]4[C@H](OC)C1[C@]3(C1CC3(O)C(OC)C(O)C4(OC(C)=O)C1C3OC(=O)c1ccccc1)[C@@H](OC)C[C@H]2O (stereo not given in full)
inactive: locus YAL021C, strain ccr4, stronger effect = lower value 1.02 | locus YAL026C, strain drs2, stronger effect = lower value 1.01 | locus YAL030W, strain snc1, stronger effect = lower value 1.01 | locus YBL061C, strain skt5, stronger effect = lower value 1.01 | locus YBR009C, strain hhf1, stronger effect = lower value 1.01 | locus YBR021W, strain FUR4, stronger effect = lower value 0.995 | locus YBR023C, strain chs3, stronger effect = lower value 1.01 | locus YBR171W, strain sec66, stronger effect = lower value 1.03 | locus YBR229C, strain ROT2, stronger effect = lower value 1.01 | locus YBR231C, strain swc5, stronger effect = lower value 1.01 | locus YBR279W, strain paf1, stronger effect = lower value 1.01 | locus YCL011C, strain gbp2, stronger effect = lower value 1.01 | locus YCL016C, strain dcc1, stronger effect = lower value 1.01 | locus YCL029C, strain bik1, stronger effect = lower value 0.997 | locus YCL061C, strain MRC1, stronger effect = lower value 1.02 | locus YCL069W, strain vba3, stronger effect = lower value 1.01 | locus YCR088W, strain abp1, stronger effect = lower value 1.01 | locus YDL005C, strain med2, stronger effect = lower value 1.02 | locus YDL035C, strain GPR1, stronger effect = lower value 1.01 | locus YDL040C, strain nat1, stronger effect = lower value 1.01 | locus YDL074C, strain BRE1, stronger effect = lower value 1.03 | locus YDL101C, strain DUN1, stronger effect = lower value 1.02 | locus YDL185W, strain tfp1, stronger effect = lower value 1.01 | locus YDL192W, strain arf1, stronger effect = lower value 1 | locus YDR001C, strain nth1, stronger effect = lower value 1.01 | locus YDR069C, strain doa4, stronger effect = lower value 1.02 | locus YDR101C, strain arx1, stronger effect = lower value 0.99 | locus YDR137W, strain rgp1, stronger effect = lower value 1.01 | locus YDR159W, strain sac3, stronger effect = lower value 1.01 | locus YDR162C, strain NBP2, stronger effect = lower value 1.02 | locus YDR195W, strain ref2 1.01 | locus YDR297W, strain sur2, stronger effect = lower value 1 | locus YDR318W, strain mcm21, stronger effect = lower value 1.01 | locus YDR334W, strain swr1, stronger effect = lower value 1.01 | locus YDR335W, strain msn5, stronger effect = lower value 0.998 | locus YDR388W, stronger effect = lower value 0.998 | locus YDR392W, strain spt3, stronger effect = lower value 1.01 | locus YDR502C, strain sam2, stronger effect = lower value 1.02 | locus YEL003W, strain gim4, stronger effect = lower value 1.01 | locus YEL037C, strain rad23, stronger effect = lower value 1 | locus YEL061C, strain CIN8 (second series), stronger effect = lower value 1 | locus YEL061C, strain CIN8, stronger effect = lower value 1.01 | locus YER015W, strain faa2, stronger effect = lower value 1.01 | locus YER016W, strain bim1, stronger effect = lower value 1.03 | locus YER110C, stronger effect = lower value 1.01 | locus YER111C, strain swi4, stronger effect = lower value 1.01 | locus YER155C, strain BEM2 (second series), stronger effect = lower value 1.03 | locus YER155C, strain BEM2, stronger effect = lower value 0.995 | locus YER167W, strain BCK2, stronger effect = lower value 1.01 | locus YFR010W, strain ubp6, stronger effect = lower value 1.02 | locus YGL078C, strain dbp3, stronger effect = lower value 1.02 | locus YGL086W, strain mad1, stronger effect = lower value 1.01 | locus YGL167C, strain pmr1, stronger effect = lower value 1.02 | locus YGL173C, strain kem1, stronger effect = lower value 1.01 | locus YGL227W, strain vid30, stronger effect = lower value 1.01 | locus YGL240W, strain doc1, stronger effect = lower value 1.01 | locus YGL248W, strain PDE1, stronger effect = lower value 1.02 | locus YGL253W, strain hxk2, stronger effect = lower value 1.02 | locus YGR135W, strain pre9, stronger effect = lower value 1.02 | locus YGR252W, strain gcn5, stronger effect = lower value 1.02 | locus YHR013C, strain ard1, stronger effect = lower value 1.01 | locus YHR027C, strain rpn1, stronger effect = lower value 1.01 | locus YHR030C, strain SLT2, stronger effect = lower value 1 and 1.05 | locus YHR079C, strain IRE1 (second series), stronger effect = lower value 1.01 | locus YHR079C, strain IRE1, stronger effect = lower value 1.04 | locus YHR094C, strain hxt1, stronger effect = lower value 1.01 | locus YHR129C, strain ARP1, stronger effect = lower value 1 | locus YHR142W, strain chs7, stronger effect = lower value 0.999 | locus YHR200W, strain rpn10, stronger effect = lower value 1.01 | locus YIL066C, strain RNR3, stronger effect = lower value 1.01 | locus YIL073C, strain SPO22, stronger effect = lower value 1.04 | locus YIL125W, strain kgd1, stronger effect = lower value 0.999 | locus YIR030C, strain dcg1, stronger effect = lower value 1 | locus YJL092W, strain hpr5, stronger effect = lower value 1.01 | locus YJL095W, strain BCK1 (second series), stronger effect = lower value 1.02 | locus YJL095W, strain BCK1, stronger effect = lower value 1.04 and 1.02 | locus YJL115W, strain asf1, stronger effect = lower value 0.997 | locus YJL129C, strain trk1, stronger effect = lower value 1.02 | locus YJL134W, strain LCB3, stronger effect = lower value 1.01 | locus YJL154C, strain vps35, stronger effect = lower value 1.01 | locus YJL164C, strain tpk1, stronger effect = lower value 1.01 | locus YJL166W, strain qcr8, stronger effect = lower value 1.01 | locus YJL168C, strain set2, stronger effect = lower value 0.997 | locus YJL187C, strain SWE1 (second series), stronger effect = lower value 1.03 | locus YJL187C, strain SWE1, stronger effect = lower value 1.01

From PubChem BioAssay AID1159580 (chemical genetic matrix, 2015)
